# Test results reported in ChEMBL document CHEMBL1961873, “Compounds: GSK PKIS; Assays: Nanosyn kinase panel” (2012).
# Legend:
# [1] = molecular target: Tyrosine-protein kinase SYK (Homo sapiens) (UniProt P43405); conditions: at 1 µM
# [2] = molecular target: T1, Tyrosine-protein kinase Tec (Homo sapiens) (UniProt P42680); conditions: at 0.1 µM
# T1 sequence (whole entry): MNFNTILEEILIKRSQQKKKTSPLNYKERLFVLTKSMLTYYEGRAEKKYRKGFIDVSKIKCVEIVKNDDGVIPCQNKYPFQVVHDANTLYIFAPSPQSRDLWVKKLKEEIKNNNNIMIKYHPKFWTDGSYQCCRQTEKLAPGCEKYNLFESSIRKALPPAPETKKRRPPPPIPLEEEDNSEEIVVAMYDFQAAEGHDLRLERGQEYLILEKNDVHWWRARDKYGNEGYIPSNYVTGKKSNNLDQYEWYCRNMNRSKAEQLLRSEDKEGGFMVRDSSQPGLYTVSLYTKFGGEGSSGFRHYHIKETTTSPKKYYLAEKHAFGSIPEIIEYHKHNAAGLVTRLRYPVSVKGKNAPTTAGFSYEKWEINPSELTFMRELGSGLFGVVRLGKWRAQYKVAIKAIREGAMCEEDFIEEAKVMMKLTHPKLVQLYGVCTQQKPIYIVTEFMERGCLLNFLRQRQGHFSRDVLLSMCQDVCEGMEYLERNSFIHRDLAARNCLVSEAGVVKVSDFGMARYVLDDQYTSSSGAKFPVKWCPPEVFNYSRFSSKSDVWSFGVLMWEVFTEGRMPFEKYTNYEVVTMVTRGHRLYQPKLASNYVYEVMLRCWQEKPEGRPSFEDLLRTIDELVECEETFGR
# [3] = molecular target: T1, Tyrosine-protein kinase Tec (Homo sapiens); conditions: at 1 µM
# [4] = molecular target: Angiopoietin-1 receptor (Homo sapiens) (UniProt Q02763); conditions: at 0.1 µM
# Chain of Angiopoietin-1 receptor (Homo sapiens) (Q02763 whole entry): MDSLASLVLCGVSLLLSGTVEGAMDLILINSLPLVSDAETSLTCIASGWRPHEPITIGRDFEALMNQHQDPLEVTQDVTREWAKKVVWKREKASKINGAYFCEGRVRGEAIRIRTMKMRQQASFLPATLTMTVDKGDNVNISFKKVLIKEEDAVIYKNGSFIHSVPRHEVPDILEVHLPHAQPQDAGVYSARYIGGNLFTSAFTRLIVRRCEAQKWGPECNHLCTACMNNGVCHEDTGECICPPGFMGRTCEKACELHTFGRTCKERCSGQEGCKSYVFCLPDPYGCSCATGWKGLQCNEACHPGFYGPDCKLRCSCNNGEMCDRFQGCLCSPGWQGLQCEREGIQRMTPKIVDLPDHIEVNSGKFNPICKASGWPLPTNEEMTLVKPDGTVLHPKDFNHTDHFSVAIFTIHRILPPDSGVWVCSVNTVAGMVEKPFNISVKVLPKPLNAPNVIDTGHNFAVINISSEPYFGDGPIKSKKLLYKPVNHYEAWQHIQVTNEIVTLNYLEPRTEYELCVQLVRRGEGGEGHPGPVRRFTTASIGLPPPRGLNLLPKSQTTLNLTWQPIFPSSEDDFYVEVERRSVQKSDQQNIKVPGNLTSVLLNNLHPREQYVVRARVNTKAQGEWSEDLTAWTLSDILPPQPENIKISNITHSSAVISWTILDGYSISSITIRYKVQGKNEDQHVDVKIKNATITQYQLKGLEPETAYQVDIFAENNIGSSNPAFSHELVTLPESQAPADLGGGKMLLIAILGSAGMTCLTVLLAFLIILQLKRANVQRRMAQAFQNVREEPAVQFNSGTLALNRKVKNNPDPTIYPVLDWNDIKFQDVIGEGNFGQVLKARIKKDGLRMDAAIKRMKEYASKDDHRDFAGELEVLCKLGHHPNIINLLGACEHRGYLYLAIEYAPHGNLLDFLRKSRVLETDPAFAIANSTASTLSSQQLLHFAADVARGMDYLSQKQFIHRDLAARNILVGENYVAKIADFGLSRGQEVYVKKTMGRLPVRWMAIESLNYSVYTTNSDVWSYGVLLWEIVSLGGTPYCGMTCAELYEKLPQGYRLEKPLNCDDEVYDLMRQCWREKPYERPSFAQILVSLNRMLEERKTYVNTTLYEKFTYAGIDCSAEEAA
# [5] = molecular target: Angiopoietin-1 receptor (Homo sapiens) (UniProt Q02763); conditions: at 1 µM
# [6] = molecular target: T2, Non-receptor tyrosine-protein kinase TNK1 (Homo sapiens) (UniProt Q13470); conditions: at 0.1 µM
# T2 sequence (whole entry): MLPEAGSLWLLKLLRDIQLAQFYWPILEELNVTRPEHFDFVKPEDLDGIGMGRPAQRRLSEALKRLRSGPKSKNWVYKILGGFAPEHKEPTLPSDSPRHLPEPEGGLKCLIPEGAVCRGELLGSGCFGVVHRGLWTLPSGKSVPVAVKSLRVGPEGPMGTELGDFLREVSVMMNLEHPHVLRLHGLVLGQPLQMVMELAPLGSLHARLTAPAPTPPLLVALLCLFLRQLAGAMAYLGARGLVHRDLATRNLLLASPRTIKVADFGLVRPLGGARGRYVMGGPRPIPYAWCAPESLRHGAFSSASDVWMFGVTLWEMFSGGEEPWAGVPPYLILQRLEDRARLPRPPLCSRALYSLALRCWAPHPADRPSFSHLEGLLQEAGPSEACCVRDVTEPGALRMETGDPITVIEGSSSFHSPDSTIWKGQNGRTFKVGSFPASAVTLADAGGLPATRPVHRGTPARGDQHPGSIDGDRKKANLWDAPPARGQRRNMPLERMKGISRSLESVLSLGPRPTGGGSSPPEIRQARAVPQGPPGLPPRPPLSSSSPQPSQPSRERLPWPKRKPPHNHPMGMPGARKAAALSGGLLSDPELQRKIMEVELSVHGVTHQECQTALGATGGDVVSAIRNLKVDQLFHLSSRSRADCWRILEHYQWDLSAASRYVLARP
# [7] = molecular target: T2, Non-receptor tyrosine-protein kinase TNK1 (Homo sapiens); conditions: at 1 µM
# [8] = molecular target: Activated CDC42 kinase 1 (Homo sapiens) (UniProt Q07912); conditions: at 0.1 µM
# Chain of Activated CDC42 kinase 1 (Homo sapiens) (Q07912 whole entry, looked up): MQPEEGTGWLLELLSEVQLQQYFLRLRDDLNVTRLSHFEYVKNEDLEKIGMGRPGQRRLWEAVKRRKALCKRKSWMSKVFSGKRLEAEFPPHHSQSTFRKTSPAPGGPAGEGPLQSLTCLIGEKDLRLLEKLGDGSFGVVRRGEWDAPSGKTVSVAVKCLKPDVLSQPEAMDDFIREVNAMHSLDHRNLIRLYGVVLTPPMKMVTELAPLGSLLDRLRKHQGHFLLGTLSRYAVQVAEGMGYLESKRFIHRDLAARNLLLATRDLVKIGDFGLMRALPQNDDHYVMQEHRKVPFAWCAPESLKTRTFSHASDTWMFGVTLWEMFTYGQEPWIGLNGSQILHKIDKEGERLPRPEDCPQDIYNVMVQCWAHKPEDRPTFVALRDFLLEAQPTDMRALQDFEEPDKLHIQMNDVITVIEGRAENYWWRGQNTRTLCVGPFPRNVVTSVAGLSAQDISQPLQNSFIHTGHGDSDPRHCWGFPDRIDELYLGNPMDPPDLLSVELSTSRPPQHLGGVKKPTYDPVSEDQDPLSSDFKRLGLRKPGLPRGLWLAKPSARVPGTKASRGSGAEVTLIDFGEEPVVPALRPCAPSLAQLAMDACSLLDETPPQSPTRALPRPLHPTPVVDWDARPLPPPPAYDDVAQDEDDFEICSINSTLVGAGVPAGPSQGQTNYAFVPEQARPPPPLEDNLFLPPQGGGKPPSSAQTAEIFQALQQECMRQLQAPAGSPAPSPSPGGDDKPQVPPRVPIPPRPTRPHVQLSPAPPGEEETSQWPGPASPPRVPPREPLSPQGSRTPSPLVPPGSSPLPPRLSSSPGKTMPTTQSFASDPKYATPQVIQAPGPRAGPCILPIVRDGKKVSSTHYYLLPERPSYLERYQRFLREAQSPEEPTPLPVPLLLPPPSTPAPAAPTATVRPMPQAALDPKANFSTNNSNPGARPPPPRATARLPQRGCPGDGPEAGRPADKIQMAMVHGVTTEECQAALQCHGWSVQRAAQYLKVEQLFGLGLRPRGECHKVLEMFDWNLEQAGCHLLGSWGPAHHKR
# [9] = molecular target: Activated CDC42 kinase 1 (Homo sapiens) (UniProt Q07912); conditions: at 1 µM
# [10] = molecular target: High affinity nerve growth factor receptor (Homo sapiens) (UniProt P04629); conditions: at 0.1 µM
# Chain of High affinity nerve growth factor receptor (Homo sapiens) (P04629 33-796 limits assumed): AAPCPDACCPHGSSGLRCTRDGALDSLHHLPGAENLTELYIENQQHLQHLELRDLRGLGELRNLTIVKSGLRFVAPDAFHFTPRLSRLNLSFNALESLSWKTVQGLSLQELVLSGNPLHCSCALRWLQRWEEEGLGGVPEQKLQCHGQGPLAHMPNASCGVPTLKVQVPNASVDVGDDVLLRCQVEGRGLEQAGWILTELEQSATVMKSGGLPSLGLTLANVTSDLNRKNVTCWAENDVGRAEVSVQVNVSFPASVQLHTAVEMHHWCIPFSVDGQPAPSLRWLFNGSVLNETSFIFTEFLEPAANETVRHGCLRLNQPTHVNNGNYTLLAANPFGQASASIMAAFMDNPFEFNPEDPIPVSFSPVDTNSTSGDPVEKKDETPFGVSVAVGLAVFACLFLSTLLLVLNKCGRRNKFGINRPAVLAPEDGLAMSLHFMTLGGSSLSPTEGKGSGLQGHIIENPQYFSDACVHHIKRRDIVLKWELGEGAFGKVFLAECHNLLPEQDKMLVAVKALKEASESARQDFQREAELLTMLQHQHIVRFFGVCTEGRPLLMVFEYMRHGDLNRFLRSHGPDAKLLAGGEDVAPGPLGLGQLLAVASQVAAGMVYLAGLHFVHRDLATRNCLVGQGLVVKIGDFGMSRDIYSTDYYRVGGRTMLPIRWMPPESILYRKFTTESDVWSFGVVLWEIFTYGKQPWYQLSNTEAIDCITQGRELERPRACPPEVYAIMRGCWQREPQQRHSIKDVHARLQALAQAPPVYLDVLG
# [11] = molecular target: High affinity nerve growth factor receptor (Homo sapiens) (UniProt P04629); conditions: at 1 µM
# [12] = molecular target: BDNF/NT-3 growth factors receptor (Homo sapiens) (UniProt Q16620); conditions: at 0.1 µM
# [13] = molecular target: BDNF/NT-3 growth factors receptor (Homo sapiens) (UniProt Q16620); conditions: at 1 µM
# [14] = molecular target: NT-3 growth factor receptor (Homo sapiens) (UniProt Q16288); conditions: at 0.1 µM
# Chain of NT-3 growth factor receptor (Homo sapiens) (Q16288 32-839 limits assumed): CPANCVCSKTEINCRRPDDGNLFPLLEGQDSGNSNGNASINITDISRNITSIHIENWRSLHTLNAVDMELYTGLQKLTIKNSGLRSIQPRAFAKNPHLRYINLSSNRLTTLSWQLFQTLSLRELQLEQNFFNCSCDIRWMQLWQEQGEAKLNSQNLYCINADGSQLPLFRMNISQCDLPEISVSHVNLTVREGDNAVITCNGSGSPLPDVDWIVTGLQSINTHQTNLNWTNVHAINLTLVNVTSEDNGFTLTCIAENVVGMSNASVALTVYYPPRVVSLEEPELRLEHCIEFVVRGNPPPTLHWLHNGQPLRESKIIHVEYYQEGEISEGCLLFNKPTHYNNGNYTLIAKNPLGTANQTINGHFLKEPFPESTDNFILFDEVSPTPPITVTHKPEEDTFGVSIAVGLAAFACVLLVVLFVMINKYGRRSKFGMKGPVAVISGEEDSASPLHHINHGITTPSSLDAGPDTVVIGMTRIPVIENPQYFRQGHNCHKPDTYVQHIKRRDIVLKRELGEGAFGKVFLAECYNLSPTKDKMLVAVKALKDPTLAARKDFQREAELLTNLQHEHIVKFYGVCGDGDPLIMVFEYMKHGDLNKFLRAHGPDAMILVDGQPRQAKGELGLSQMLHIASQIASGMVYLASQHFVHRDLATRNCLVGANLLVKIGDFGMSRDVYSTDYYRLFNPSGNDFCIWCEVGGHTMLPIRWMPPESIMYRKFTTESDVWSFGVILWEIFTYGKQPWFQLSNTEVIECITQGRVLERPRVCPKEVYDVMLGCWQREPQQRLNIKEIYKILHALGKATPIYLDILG
# [15] = molecular target: NT-3 growth factor receptor (Homo sapiens) (UniProt Q16288); conditions: at 1 µM
# [16] = molecular target: T3, Tyrosine-protein kinase TXK (Homo sapiens) (UniProt P42681); conditions: at 0.1 µM
# T3 sequence (whole entry): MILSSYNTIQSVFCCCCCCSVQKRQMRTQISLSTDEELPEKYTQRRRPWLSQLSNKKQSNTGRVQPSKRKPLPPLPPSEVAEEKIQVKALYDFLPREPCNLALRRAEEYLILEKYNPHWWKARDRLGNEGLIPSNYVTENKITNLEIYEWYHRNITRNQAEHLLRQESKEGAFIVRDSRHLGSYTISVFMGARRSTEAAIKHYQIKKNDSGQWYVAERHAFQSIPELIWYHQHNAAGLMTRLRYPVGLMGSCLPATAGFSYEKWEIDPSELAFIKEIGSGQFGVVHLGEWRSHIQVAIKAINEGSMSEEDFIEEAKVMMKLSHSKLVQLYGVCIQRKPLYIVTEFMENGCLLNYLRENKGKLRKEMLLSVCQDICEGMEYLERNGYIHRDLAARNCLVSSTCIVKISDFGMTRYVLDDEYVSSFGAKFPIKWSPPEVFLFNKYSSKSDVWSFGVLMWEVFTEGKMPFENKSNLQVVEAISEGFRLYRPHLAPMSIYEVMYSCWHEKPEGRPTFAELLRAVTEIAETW
# [17] = molecular target: T3, Tyrosine-protein kinase TXK (Homo sapiens); conditions: at 1 µM
# [18] = molecular target: Non-receptor tyrosine-protein kinase TYK2 (Homo sapiens) (UniProt P29597); conditions: at 0.1 µM;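 also: each value is a mean of the inhibition readings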
# Chain of Non-receptor tyrosine-protein kinase TYK2 (Homo sapiens) (P29597 whole entry): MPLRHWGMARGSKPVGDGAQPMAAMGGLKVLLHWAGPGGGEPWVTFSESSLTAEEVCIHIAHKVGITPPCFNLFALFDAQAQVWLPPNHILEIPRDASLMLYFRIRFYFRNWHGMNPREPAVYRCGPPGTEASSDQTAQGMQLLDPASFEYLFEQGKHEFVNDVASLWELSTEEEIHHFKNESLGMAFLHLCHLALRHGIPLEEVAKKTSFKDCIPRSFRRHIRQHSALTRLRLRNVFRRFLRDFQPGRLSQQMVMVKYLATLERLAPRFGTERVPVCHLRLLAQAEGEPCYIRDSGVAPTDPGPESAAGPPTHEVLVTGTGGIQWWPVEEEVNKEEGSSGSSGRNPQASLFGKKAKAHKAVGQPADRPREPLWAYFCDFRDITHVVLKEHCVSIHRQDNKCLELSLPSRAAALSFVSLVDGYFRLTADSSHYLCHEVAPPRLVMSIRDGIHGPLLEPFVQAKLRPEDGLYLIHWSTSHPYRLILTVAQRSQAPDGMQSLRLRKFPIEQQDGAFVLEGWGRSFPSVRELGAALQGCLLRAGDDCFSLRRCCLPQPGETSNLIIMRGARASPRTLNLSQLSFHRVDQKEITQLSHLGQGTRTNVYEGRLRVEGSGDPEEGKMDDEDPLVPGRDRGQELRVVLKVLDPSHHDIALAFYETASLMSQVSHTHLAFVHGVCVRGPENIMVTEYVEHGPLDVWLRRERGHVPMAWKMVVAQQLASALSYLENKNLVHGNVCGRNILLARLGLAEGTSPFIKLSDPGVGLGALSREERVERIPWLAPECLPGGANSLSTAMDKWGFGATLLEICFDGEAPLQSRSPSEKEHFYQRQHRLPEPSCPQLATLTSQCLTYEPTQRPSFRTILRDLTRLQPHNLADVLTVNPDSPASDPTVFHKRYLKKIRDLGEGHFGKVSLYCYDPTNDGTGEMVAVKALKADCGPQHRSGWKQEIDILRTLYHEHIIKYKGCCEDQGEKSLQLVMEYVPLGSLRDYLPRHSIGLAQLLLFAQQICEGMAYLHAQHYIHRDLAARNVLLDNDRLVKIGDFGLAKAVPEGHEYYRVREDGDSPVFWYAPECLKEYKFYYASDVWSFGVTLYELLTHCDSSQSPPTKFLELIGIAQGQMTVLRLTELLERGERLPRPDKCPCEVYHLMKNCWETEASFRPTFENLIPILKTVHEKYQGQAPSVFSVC
# [19] = molecular target: T4, Dual specificity protein kinase TTK (Homo sapiens) (UniProt P33981); conditions: at 1 µM;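 also: reported figures are mean TTK inhibition at 1 µM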
# T4 sequence (whole entry): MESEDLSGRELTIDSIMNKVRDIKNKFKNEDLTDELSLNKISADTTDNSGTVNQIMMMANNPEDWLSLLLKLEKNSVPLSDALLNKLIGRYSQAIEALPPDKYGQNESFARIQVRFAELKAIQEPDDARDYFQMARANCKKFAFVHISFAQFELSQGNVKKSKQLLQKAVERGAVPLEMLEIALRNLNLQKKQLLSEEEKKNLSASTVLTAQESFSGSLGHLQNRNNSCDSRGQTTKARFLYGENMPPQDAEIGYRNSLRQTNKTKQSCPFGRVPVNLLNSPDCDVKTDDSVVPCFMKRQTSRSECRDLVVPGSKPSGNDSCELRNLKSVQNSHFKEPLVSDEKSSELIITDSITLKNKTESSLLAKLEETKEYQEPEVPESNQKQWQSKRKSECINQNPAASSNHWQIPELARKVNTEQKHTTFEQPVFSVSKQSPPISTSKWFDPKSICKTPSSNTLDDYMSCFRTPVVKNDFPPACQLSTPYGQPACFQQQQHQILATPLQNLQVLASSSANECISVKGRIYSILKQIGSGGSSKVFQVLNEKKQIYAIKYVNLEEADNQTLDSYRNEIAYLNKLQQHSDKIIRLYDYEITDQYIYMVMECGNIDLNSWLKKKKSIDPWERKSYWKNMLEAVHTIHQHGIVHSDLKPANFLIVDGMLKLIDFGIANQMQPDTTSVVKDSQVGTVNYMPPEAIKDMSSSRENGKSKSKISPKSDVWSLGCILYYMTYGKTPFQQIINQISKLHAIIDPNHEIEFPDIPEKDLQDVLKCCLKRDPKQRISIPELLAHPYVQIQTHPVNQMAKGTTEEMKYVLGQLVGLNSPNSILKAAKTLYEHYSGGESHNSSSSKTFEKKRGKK
# [20] = molecular target: T5, Aurora kinase A (Homo sapiens) (UniProt O14965); conditions: at 0.1 µM;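 also: each reported value is a mean percent inhibition of Aurora-A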
# T5 sequence (whole entry): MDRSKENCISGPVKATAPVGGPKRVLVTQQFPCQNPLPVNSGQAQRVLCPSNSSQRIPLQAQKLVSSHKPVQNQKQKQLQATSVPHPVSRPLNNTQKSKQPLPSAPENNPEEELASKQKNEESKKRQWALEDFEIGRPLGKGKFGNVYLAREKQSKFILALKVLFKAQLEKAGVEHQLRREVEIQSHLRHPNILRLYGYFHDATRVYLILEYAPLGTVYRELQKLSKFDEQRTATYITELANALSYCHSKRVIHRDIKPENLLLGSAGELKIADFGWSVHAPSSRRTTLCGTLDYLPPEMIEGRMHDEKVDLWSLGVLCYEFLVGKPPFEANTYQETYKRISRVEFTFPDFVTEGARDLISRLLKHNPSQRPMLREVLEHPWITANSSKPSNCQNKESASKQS
SMILES,inhibition [1] [%],inhibition [2] [%],inhibition [3] [%],inhibition [4] [%],inhibition [5] [%],inhibition [6] [%],inhibition [7] [%],inhibition [8] [%],inhibition [9] [%],inhibition [10] [%],inhibition [11] [%],inhibition [12] [%],inhibition [13] [%],inhibition [14] [%],inhibition [15] [%],inhibition [16] [%],inhibition [17] [%],inhibition [18] [%],inhibition [19] [%],inhibition [20] [%]
CN(C)CCCn1c(-c2nonc2N)nc2cnccc21,0.37,4,4.06,0.92,1.59,1.08,-3.93,0.54,0.77,1.3,3.29,-0.15,3.55,-0.01,3.2,3.61,4.3,-2.99,0.63,3.15
COc1ccc2ncnc(Nc3ccc(OCc4ccccc4)cc3)c2c1,-1.05,2.8,4.49,2.79,5.45,2.34,12.3,0.68,1.66,0.33,1.61,2.59,2.63,-0.03,0.85,2.73,3.98,-2.4,4.18,1.97
Cc1ccc2c(c1)/C(=N/Nc1ccc(S(N)(=O)=O)cc1)C(=O)N2,-2.83,1.52,4.33,-0.15,2.63,-2.23,3.63,-0.48,-0.62,-1.8,11.8,3.81,31.2,4.95,39.2,1.24,3.92,1.2,33.2,2.87
COc1cc(Nc2nccc(-c3cnn4ncccc34)n2)cc(OC)c1,61.2,9.2,42.9,7.05,39.6,26.8,64.4,3.06,35.6,0.98,26.7,5.6,39.5,9.63,45.6,5.79,31.4,4.29,15.4,20.9
NS(=O)(=O)c1ccc(N/N=C2\C(=O)Nc3ccc(Cl)cc32)cc1,-3.16,4.2,6.14,0.79,3.42,3.04,20.5,0.4,3.7,3.01,17.9,5.72,34.7,9.02,42.3,3.22,4.96,-4.4,45.1,3.86
